Measured values: PubChem BioAssay (NCI)
This is part of a sample that, as a whole, favours compounds with a hit. Of some 83,000 tested, about 20% had one in any assay.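 Plates (96-well) were seeded with cells, treated with compound at one concentration, and incubated for 48 hours before percent growth was determined.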 Active and inactive are the calls of the source.

Tested on: EKVX NSCLC
Assay: NCI-60 one-dose screen, 48 h (100 = growth as untreated, 0 = no growth, -100 = all killed)
Conditions: 10 µM unless noted
Method: Growth inhibition of the EKVX human Non-Small Cell Lung tumor cell line is measured as a screen for anti-cancer activity. Cells are grown in 96 well plates and exposed to the test compound for 48 hours. Compounds are tested at a single concentration, which is 10^-5 M for most compounds. The reported endpoint is percent growth (GI% or GIPRCNT), where numbers from 0 - 100% represent growth inhibition, and numbers from -100% - 0 represent cell death. For example, a value of 40 represents 60% growth inhibition. A value of 0 means no net growth occurred over the course of the experiment. A value of -40 indicates 40% of cells at the beginning of the experiment died by the end of the experiment. A value of -100 means all cells are dead at the end of the experiment.
NCI-60 Human Tumor Cell Lines Screen was performed using the standard one-dose NCI protocol, which is described in more detail at https://dtp.cancer.gov/discovery_development/nci-60/default.htm.
Compounds with GIPRCNT values below 10 were considered active. Activity score was based on GIPRCNT using the following formula: […]
Score is 0 for GIPRCNT values of 100 or above, 50 for GIPRCNT values of 0, and 100 for GIPRCNT values of -100.

Row | SMILES | growth
1 | CC[C@@H](c1ccc2cc(OC)ccc2c1)C(C)(C)C(=O)F | 96.1% (inactive)
2 | C#CCOc1cccc(-c2ncc3cc(NC(=O)CCl)ccc3n2)c1 | -1.1% (active)
3 | COc1ccc2nc3ccccc3c(NCc3ccccc3)c2c1 | 26.9% (inactive)
4 | COc1ccc(-c2cc(-c3cc(OC)c(OC)c(OC)c3)c(C#N)c(=O)n2CCCCCC(=O)NO)cc1 | 91.3% (inactive)
5 | C=CCn1c(SCC(=O)Nc2ccc(C(=O)/C=C/c3ccc(OC)cc3)cc2)nnc1-c1ccccc1 | 88.4% (inactive)
6 | CN(Cc1cnc2nc(N)nc(N)c2n1)c1c(Cl)cc(C(=O)NC(CCC(=O)O)C(=O)O)cc1Cl (stereo not given) | 42.4% (inactive)
7 | Cc1ccc2[nH]c(=O)c3c(c2c1)OC(N)=C(C#N)C31C(=O)c2cccc3cccc1c23 (stereo not given) | 102% (inactive)
8 | Cc1ccccc1CNc1c2ccccc2nc2ccccc12 | 38.4% (inactive)
9 | CC1COCC(C)N1C1=C(Cl)C(=O)c2ccccc2C1=O (stereo not given) | 89.9% (inactive)
10 | CCOC(=O)C1=C(c2ccccc2)N=c2s/c(=C/c3ccc(Br)cc3)c(=O)n2C1c1ccc(O)cc1 (stereo not given) | 76.8% (inactive)
11 | CCOC(=O)C(=Cc1cccc(C#N)c1)C(=O)OCC | 82.3% (inactive)
12 | C#CCOc1ccc2ncnc(Nc3cccc(NC(=O)CCl)c3)c2c1 | 92.9% (inactive)
13 | Brc1ccc(-c2cnc3nonc3n2)cc1 | 72.1% (inactive)
14 | C=CC(=O)NCCOc1cccc(Nc2cc(NCCCNC(=O)C3CCC3)c(Br)cn2)c1 | -13.6% (active)
15 | Cc1cc2oc(=O)cc(CP(=O)(O)O)c2cc1O | 97.1% (inactive)
16 | CCOC(=O)c1c2c(n3ccccc13)C(=O)c1ncccc1C2=O | 40.4% (inactive)
17 | COc1ccc2c(c1)c(-c1ccc(-c3cn(C)c4ccc(OC)cc34)[nH]1)cn2C | -4.9% (active)
18 | O=C(Nc1cccnc1Nc1ccc(Cl)cc1)c1cn(Cc2ccc(F)cc2)nn1 | 92.6% (inactive)
19 | CN(C)Cc1ccc(C(=O)Nc2ccc3ncnc(Nc4ccc(Oc5cccc(F)c5)c(Cl)c4)c3c2)cc1 | 35.5% (inactive)
20 | O=C1Nc2ccc(F)cc2/C1=N/c1nnc(Sc2ccccc2)s1 | 101% (inactive)

Row | SMILES | growth
21 | COc1ccc2c(c1)c(-c1nonc1-c1cn(C)c3ccc(OC)cc13)cn2C | 47.4% (inactive)
22 | CC(O)c1ncc(/C=C2\SC(=S)N(Cc3ccccc3)C2=O)s1 (stereo not given) | 101% (inactive)
23 | O=c1[nH]c(-c2ccc(Cl)cc2)cn1-c1ccc(-n2cc(-c3ccc(Cl)cc3)[nH]c2=O)cc1 | 109% (inactive)
24 | CN1CCN(CCCOc2ccc3ncnc(Nc4ccc(Oc5cccc(F)c5)c(Cl)c4)c3c2)CC1 | 29.6% (inactive)
25 | O=C(N=Nc1c(O)[nH]c2ccccc12)Nc1ccc(Cl)cc1 | 86.5% (inactive)
26 | Cc1c2cnccc2c(C)c2c1c1cc(C3OCCCO3)ccc1n2C | 3.53% (active)
27 | COc1cc(/C=N/Nc2ccccc2F)cc(OC)c1OC | 87.4% (inactive)
28 | COc1ccc(C2CC(c3ccc(Nc4nc(Nc5ccc(F)cc5)nc(Nc5ccc(F)cc5)n4)cc3)=NN2C(C)=O)cc1 (stereo not given) | 94.8% (inactive)
29 | CC(=O)N/C(=C1/OC(C(O)C(O)C(O)CO)CN1C)[P+](c1ccccc1)(c1ccccc1)c1ccccc1 (stereo not given) | 90.3% (inactive)
30 | O=C1/C(=C/c2cccc([N+](=O)[O-])c2)COc2ccc(O)cc21 | 95.8% (inactive)
31 | Clc1nn2c(Cn3cnc4c(NCc5ccccc5)ncnc43)nnc2c2ccccc12 | 52% (inactive)
32 | COc1ccccc1NC(=O)c1ccc(/C=C/C(=O)c2nccn2C)cc1 | -12.2% (active)
33 | COc1ccc(C2=NN(C(C)=O)C(c3ccc(Oc4ccnc5cc(Cl)ccc45)c(OC)c3)C2)cc1 (stereo not given) | 62% (inactive)
34 | O=C(/C=C/c1cccc(Cl)c1)c1cccc(OCCCCOc2cccc(C(=O)/C=C/c3cccc(Cl)c3)c2)c1 | 106% (inactive)
35 | NC(CSC(c1ccccc1)(c1ccccc1)c1ccc2c(c1)OCO2)C(=O)O (stereo not given) | 43.4% (inactive)
36 | O=C1c2cccnc2C(=O)c2c1c(C(=O)OCCCN1CCCCC1)c1ccccn21 | -15.6% (active)
37 | COc1cc(-c2nc(NC(C)=O)sc2-c2ccnc(NCCNS(=O)(=O)c3ccccc3)n2)ccc1Cl | 45.4% (inactive)
38 | Cc1nn(-c2ccccc2)c(N2CCCCC2)c1/C=N/NC(=O)Cn1c(=O)sc2ccccc21 | 74.5% (inactive)
39 | O=C1NC(=O)c2c1c1c3ccccc3[nH]c1c1oc3cc(Br)ccc3c21 | 69.9% (inactive)
40 | CCOC(=O)c1c2c(n3c1NCC3)-c1ccccc1C2=O | 95.8% (inactive)
